Values joined by “and” are separate entries in the source; they are usually repeats but may differ in a detail not shown here. Equal values may be shown once. Records with an inconclusive call do not appear. A call without a number means that no potency is given here. Where a structure was tested more than once in an assay, its records may differ in their call. Active and inactive are the calls of the source. The call rests on the fitted dose curve.

Among the data in PubChem BioAssay (Tox21) are Potency values, retold here.
Potency means the concentration at half of the fitted maximal effect.

The test can be described thus: qHTS assay to identify small molecule antagonists of the sonic hedgehog signaling (Shh) pathway (AID 1259369). Further: nearly all actives have a fitted effect of over 45% in size. The conditions noted are these: NIH/3T3 Gli1-Luc reporter, Shh antagonist, luminescence 24 h; series mostly up to 92.4 µM. The source says:
U.S. Tox21 Program National Center for Advancing Translational Sciences [NCATS] NIH Chemical Genomics Center [NCGC] U.S. Environmental Protection Agency [EPA] National Institutes of Environmental Health Sciences [NIEHS] National Toxicology Program [NTP] U.S. Food and Drug Administration [FDA] Tox21 Assay Overview: The sonic hedgehog (Shh) pathway is essential for normal embryonic development. Dysregulation of the Shh pathway can cause severe developmental defects in organs. Therefore chemicals that interfere with the pathway are potential developmental toxicants. A cell line designated 3T3Gli1-Luc (DMB/OARSA/CFSAN/FDA, Laurel, MD), a NIH/3T3 derived clone containing stably integrated Gli1-Luc reporter is used to detect chemical interference of the Shh pathway, by changes in the expression of the firefly Luc gene under the control of the Gli1 transcriptional response element. This cell line was used to screen Tox21 libraries for identifying and prioritizing the potential developmental toxicants that interfere Shh pathway. Conditioned medium-stimulated mode was used to screen for chemicals inhibiting Shh signaling.
Tox21 Assay Protocol Summary: 3T3 Gli1-Luc cells were dispensed at 2,000 per well in 5uL of culture medium into white solid bottom 1536-well plates (Greiner Bio-One, Monroe, NC) using a Multidrop Combi (Thermo Scientific, Waltham, MA) dispenser. The assay plates were incubated at 37 C and 5% CO2 for 4hr, and then 23nL of compounds dissolved in DMSO and positive control were transferred using a Pintool station (Wako, San Diego, CA). The compound transfer was followed by the addition of 1ul conditioned medium or assay buffer using two separate tips of Flying Reagent Dispenser (FRD, Aurora Discovery, San Diego, CA). The assay plates were incubated at 37C and 5% CO2 for 24hr. For luciferase read, 4uL of Amplite Luciferase reporter gene assay reagent (AAT Bioquest, Inc. Sunnyvale, CA) was added to each well of the assay plates using FRD and incubated at room temperature for 30min. The luminescence signal was measured using a ViewLux plate reader (Perkin Elmer, Shelton, CT).
(In general: In qHTS, concentration-response curves come from the screen itself.)
For `O=c1nc(O)n(Cl)c(=O)n1Cl`, the Potency result was “inactive”.

Turning to `CCCCn1cc[n+](C)c1`, the Potency entry is “inactive”. Under `CCCCCCCCCCCC(=O)O` stands “inactive”; under `C[N+](C)(C)Cc1ccccc1`, “inactive”; under `CCCCCCCCCCCCOS(=O)(=O)O`, “inactive”. For `CC(Cl)(Cl)C(=O)O`, the Potency entry was “inactive”. Under `OCCOc1ccccc1` stands “inactive”; under `Cc1cc(Cl)ccc1OCC(=O)O`, “inactive”; under `CCCC[n+]1ccccc1`, “inactive”.

Turning to `O=C(O)c1ccccc1O`, the Potency result is “inactive”. The value for `CCCn1cc[n+](C)c1` was “inactive”; that for `CNC` was “inactive”. The value for `CCn1cc[n+](C)c1C` was “inactive”.

With `CCC[N+]1(C)CCCCC1`, the Potency result is “inactive”.

For `COP(=O)(OC)C(O)C(Cl)(Cl)Cl` (stereo not given), the Potency result was “inactive”. Under `O=P1(N(CCCl)CCCl)NCCCO1` (stereo not given) stands “inactive”; under `COc1ccc(N)cc1`, “inactive”; under `Nc1ccc(-c2ccc(N)c(Cl)c2)cc1Cl`, 2.74 µM (active) and 1.01 µM (active). The value for `COP(=O)(OC)OC=C(Cl)Cl` was “inactive”; that for `CCCCn1cc[n+](C)c1C` was “inactive”; that for `CCCCCC[n+]1ccccc1` was 13.8 µM (active) and 17.3 µM (active) and inactive. Under `COCC(=O)N(c1c(C)cccc1C)C(C)C(=O)OC` (stereo not given) stands “inactive”; under `CCCCCCCCCCCCCC[P+](CCCCCC)(CCCCCC)CCCCCC`, 1.09 µM (active) and 1.1 µM (active) and 769 nM (active).

With `Cc1cc(-c2ccc(N)c(C)c2)ccc1N`, the Potency was 8.73 µM (active). Under `O=C(O)C(Cl)Cl` stands “inactive”. Under `CCCC[N+]1(C)CCCC1` stands “inactive”; under `CN(C)[C@@H]1C(=O)C(C(N)=O)=C(O)[C@@]2(O)C(=O)C3=C(O)c4c(O)cccc4[C@@](C)(O)[C@H]3[C@H](O)[C@@H]12`, “inactive”. The value for `CC[N+](CC)(CC)CC` was “inactive”; that for `O=S(=O)(O)O` was “inactive”; that for `CC(=O)O` was “inactive”.

With `C1CCC(NC2CCCCC2)CC1`, the Potency result is “inactive”. The value for `CC[n+]1ccccc1` was “inactive and 429 nM (active)”; that for `CCC(=O)C(CC(C)N(C)C)(c1ccccc1)c1ccccc1` (stereo not given) was 24.4 µM (active) and inactive; that for `O=[N+]([O-])c1ccccc1O` was “inactive”.

For `CCCC[n+]1ccccc1C`, the Potency entry is “inactive”.

On to `CCNc1nc(Cl)nc(NCC)n1`, for which the Potency was 2.16 µM (active) and inactive. The value for `CCC[N+]1(C)CCCC1` was “inactive”; that for `CCCCCCCCn1cc[n+](C)c1` was 215 nM (active) and 174 nM (active).

As for `CCOP(=S)(OCC)Oc1ccc2c(C)c(Cl)c(=O)oc2c1`, the Potency was 13.8 µM (active). Take `O=c1[nH]c(=O)n(Cl)c(=O)n1Cl`: the Potency result is “inactive”.
